Out of some 420,000 compounds screened, about 64,000 (15%) were called active. Another 27% or so got no clear call; they are omitted. The call rests on the fitted dose curve; in most records, active means well fitted inhibition curve with a large enough effect; inconclusive means small, poorly fitted or top-dose-only effect; inactive means flat fitted curve, though single readings scatter. Not all results are given here. Where a call stands in place of a potency, no number is given.
Potency means the concentration at half of the fitted maximal effect.

This assay is described as follows: qHTS for Inhibitors of human tyrosyl-DNA phosphodiesterase 1 (TDP1): qHTS in cells in absence of CPT. Further: nearly all actives have a fitted effect of over 55% in size. The following applies: DT40 Tdp1-/- hTDP1 cells, no CPT, ATP luminescence, 48 h; activity change, negative = growth inhibition: at 46.2 µM (top of the series). An outline of the steps: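 Chicken DT40 Tdp1-/- cells stably complemented with human TDP1 were seeded at 400 cells/well with DMSO in place of 20 nM camptothecin. After compound pinning, cells grew at least 48 hr at 37 °C; viability read by CellTiter-Glo luminescence.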
A general note: In qHTS, concentration-response curves come from the screen itself.
On to `COc1ccc(Br)cc1C(=O)Nc1cccc(C)c1C`, for which the Potency entry is “inactive”.

`Cc1ccc2nc(SCC(=O)N3CCN(c4ccccc4)CC3)nc(=O)n2c1`: the Potency entry is “inactive”.

Regarding `S=C(Nc1cccc(Cl)c1)Nc1ccc2c(c1)OCCO2`, the Potency result was “inactive”. Regarding `CCc1ccc(-c2cc(C)no2)cc1S(=O)(=O)NCCc1ccc(S(N)(=O)=O)cc1`, the Potency entry is “inactive”. For `O=C(C1CCCO1)N1CCN(C(=S)NC2CC2)CC1` (centres undefined) the value was “inactive”. For `CCOC(=O)c1cccc(NC(=O)CCc2nnc3ccc(N4CCOCC4)nn23)c1` the value was “inactive”; for `CCCCN(C(=O)c1ccc(C)o1)c1c(N)n(CCCC)c(=O)[nH]c1=O`, “inactive”. Turning to `COCCNC(=O)CSc1nc2sccc2c(=O)n1-c1ccccc1`, the Potency entry was “inactive”. For `Cc1nn(Cc2ccc(F)cc2)c(C)c1NC(=O)c1cc(CC(C)C)on1` the value was 20.6 µM (active).

Regarding `COc1ccc(Cl)cc1C(=O)NNC(=S)NC(=O)/C=C/c1ccco1`, the Potency is 23.1 µM (active). Regarding `O=C(NC1CCCC1)C(c1ccco1)N(C(=O)c1csnn1)c1ccccc1` (centres undefined), the Potency entry was “inactive”. For `COc1cc(OC)cc(-c2nnc(SCC(=O)Nc3ccc(C(=O)O)cc3)s2)c1` the value was “inactive”; for `COc1ccc(C2CC(c3ccc([N+](=O)[O-])cc3)=NN2C(C)=O)cc1` (centres undefined), 14.6 µM (active); for `CC(C)(C)NCC(O)COc1cccc2[nH]c(=O)[nH]c12` (centres undefined), “inactive”.

As for `OC[C@@H]1CN(C2CCCC2)C[C@H](n2cnc3c(NC4CCC4)ncnc32)O1`, the Potency entry was “inactive”. For `O=C(CCCCCNC(=O)c1ccccc1)N/N=C/c1ccccc1` the value was “inactive”; for `CCCc1ccc(OCC(=O)NNC(=S)NC(=O)c2ccco2)cc1`, 20.6 µM (active). For `CCOC(=O)Cn1c(O)c(N=NC(=O)CNC(=O)Cc2ccccc2)c2ccccc21` the value was “inactive”; for `CC(C)(O)C#Cc1ncc(C(F)(F)F)cc1Cl`, “inactive”.

`Cc1ccc(S(=O)(=O)N(CC(O)CN2CCCCC2)c2cccc([N+](=O)[O-])c2)cc1` (centres undefined): the Potency result is “inactive”. As for `Cc1sc(NC(=O)C2=COCCO2)c(C#N)c1C`, the Potency entry is “inactive”.

As to `CN(CCc1ccccn1)C1CCCN(S(=O)(=O)c2ccccc2Cl)C1` (centres undefined), the Potency entry was “inactive”. The value for `Cc1cc([N+](=O)[O-])nn1CC(=O)Nc1ccc(Cc2ccncc2)cc1` was “inactive”; that for `O=C(Nc1cccc(S(=O)(=O)NC2=NCCC2)c1)C1CCCCC1` was “inactive”. For `COc1ccccc1N(C)S(=O)(=O)c1ccc(C(=O)NC2CCCCCC2)cc1` the value was 23.1 µM (active); for `CC(C)Cn1c(N)c(C(=O)COC(=O)CN2C(=O)C3CC=CCC3C2=O)c(=O)n(C)c1=O` (centres undefined), 9.2 µM (active); for `O=C(COc1ccc(S(=O)(=O)NCc2ccccc2)cc1)N1CCOCC1`, “inactive”. The value for `CC1CCN(C(NC(=O)c2ccco2)C(=O)c2ccccc2)CC1` (centres undefined) was “inactive”.

As for `O=C(NCc1ccc(Cl)cc1)c1ccc2c(c1)nnn2C1CCCC1`, the Potency entry is “inactive”. The value for `CCN1C(=O)N[C@@H](c2ccccc2)C(C(=O)OC)=C1C` was “inactive”.

For `CC(C)(C)Nc1nc(-c2ccccn2)nc2ccccc12`, the Potency was 4.11 µM (active). The value for `CC(=O)c1ccc(Cc2ncc(C(F)(F)F)cc2Cl)s1` was “inactive”; that for `CCN(CC)C(=O)CSc1nnc(CNc2ccc(F)cc2)n1Cc1ccco1` was “inactive”. For `Cc1ccc(CC(=O)N(C)CC(=O)N(CC(C)C)c2c(N)n(CC(C)C)c(=O)[nH]c2=O)cc1C` the value was “inactive”; for `CCN(CC)C(=O)CSc1nnc(-c2cccc(OC)c2)o1`, “inactive”; for `CCOc1ccccc1-n1c(SCC(=O)NCc2ccco2)nnc1-c1ccncc1`, “inactive”. On to `COCCCNC(=S)NC(=O)c1ccc([N+](=O)[O-])cc1`, for which the Potency entry is “inactive”.

`Cc1c(Br)c([N+](=O)[O-])nn1C(C)C(=O)Nc1nccs1` (centres undefined): the Potency entry was “inactive”. For `O=C(COC(=O)c1ccc(Cl)nc1)NCc1cccs1` the value was “inactive”; for `CC(=O)N1CCCc2ccc(NS(=O)(=O)c3ccc(F)cc3F)cc21`, “inactive”; for `C=CCN(C(=O)Nc1ccc2c(c1)nc(C)n2C)c1ccccc1`, “inactive”. As to `COc1ccc2[nH]cc(CCNc3nc(-c4cccc(NS(C)(=O)=O)c4)nc4ccccc34)c2c1`, the Potency was 13 µM (active). Turning to `COc1ccnc2c1c(=O)n(Cc1cccc(F)c1)c(=O)n2C`, the Potency entry was “inactive”. For `O=C(Nc1cc(S(=O)(=O)Nc2ccc(Cl)cc2)ccc1O)c1ccc(F)cc1F` the value was 13 µM (active). The value for `O=C1CCc2cc(S(=O)(=O)N3CCC(C(=O)NCc4ccccc4Cl)CC3)ccc2N1` was “inactive”; that for `CN1CCCN(S(=O)(=O)c2ccc3c(c2)OCCO3)CC1` was “inactive”; that for `COc1ccccc1NC(=O)N1CCCC1C(=O)NCc1cccs1` (centres undefined) was “inactive”. The value for `Fc1ccc(CNCc2ccc(Br)cc2)cc1` was “inactive”; that for `COCCn1c(=O)c(-c2ccc(OC)cc2)nc2cnc(Oc3cccc(Cl)c3)nc21` was “inactive”. In the case of `COc1ccc(Cl)cc1NC(=O)c1oc(C)nc1C`, the Potency result is “inactive”. Regarding `Cc1ccccc1C(=O)Nc1ccc(N2CCCCCC2)cc1`, the Potency is 9.2 µM (active). For `Cc1c(NC(=O)C(=O)N/N=C/c2cccs2)c(=O)n(-c2ccccc2)n1C` the value was “inactive”; for `Cc1nnc(C)n1/N=C/c1ccc(C(C)C)cc1`, “inactive”. For `O=C1CCC(Cc2ccccc2)N1` (centres undefined) the value was “inactive”; for `CCCOc1ccc(C(=O)NCCc2ccccc2)cc1`, “inactive”. The value for `CC(C)(CNCC(O)c1ccccc1)N1CCOCC1` (centres undefined) was “inactive”. Consider `COc1cccc(C(=O)NCCSc2ccc(Br)cc2)c1`, for which the Potency entry was “inactive”.

Regarding `COc1ccc(NC(=O)Cn2cc(C(=O)c3ccncc3)c(=O)c3cc(C)ccc32)cc1Cl`, the Potency entry was “inactive”. For the compound `COCCCn1c(SCC(=O)Nc2ccccc2)nnc1-c1ccncc1`, the Potency result is “inactive”.

For `CCc1noc(C)c1C(=O)NNC(=O)c1ccc(F)cc1`, the Potency result was “inactive”. Consider `CC(C=Cc1ccccc1)=NNS(=O)(=O)c1ccc([N+](=O)[O-])cc1`, for which the Potency entry was “inactive”. Turning to `CC(C)CC(CCc1ccccc1)OS(N)(=O)=O` (centres undefined), the Potency entry is “inactive”. For `COC(=O)c1cnc(Nc2cc(C)ccc2OC)c2ccccc12` the value was “inactive”; for `CS(=O)c1ccc(/C=C2\C=Cc3ccccc32)cc1` (centres undefined), 20 µM (active).

In the case of `O=C(CCCn1c(=O)[nH]c2cc(Cl)ccc2c1=O)NCCN1CCN(c2ccccc2)CC1`, the Potency was 23.1 µM (active). For `COC(=O)C(C)N=Cc1ccccc1` (centres undefined) the value was “inactive”; for `O=C(CCN1C(=O)[C@@H]2Cc3ccccc3CN2C1=O)NCCc1ccccc1`, “inactive”; for `CCOC(=O)N1CCN(Cc2nc3cc(NC(=O)CC)ccc3n2CC)CC1`, 29.1 µM (active). For `C=CCOc1cccc(C2NC(=O)c3ccccc3O2)c1` (centres undefined) the value was “inactive”.

As for `COc1ccc(CNC(=O)c2cc(=O)c3c(C)cc(C)cc3o2)cc1`, the Potency result was “inactive”. As for `Cc1cc2c(cc1C)NC(c1ccccn1)C1=C(CC(C)(C)CC1=O)N2` (centres undefined), the Potency entry was “inactive”. For `O=C(O)c1ccccc1-c1ccccc1C(=O)NCCc1ccccc1` the value was “inactive”; for `CCC(CC)c1nnc(NC(=O)/C=C/c2ccco2)s1`, “inactive”; for `CC(C)(C)NC(=O)CSC(=Nc1ccccc1F)NC#N`, 16.4 µM (active). For `CC(C)CCNC(=O)Cn1c(=O)oc2cc(S(=O)(=O)N3CC(C)CC(C)C3)ccc21` (centres undefined) the value was 16.4 µM (active); for `Cc1nc(CN2CCN(C(=O)CCc3nnc(Cc4c[nH]c5ccccc45)o3)CC2)cs1`, “inactive”.

On to `Cc1ccc(CNC(=O)C2CC(=O)N(C3CCCCCCC3)C2)cc1` (centres undefined), for which the Potency result is “inactive”. For the compound `Cc1ccc(CNC(=O)CCNS(=O)(=O)c2ccc(Br)s2)cc1`, the Potency entry is “inactive”. The value for `CSc1nc(O)c(Cc2ccccc2)c(=O)[nH]1` was “inactive”.

Regarding `O=C1N=C(N2CCOCC2)S/C1=C\C=C/c1ccccc1`, the Potency entry is “inactive”. For `Cc1cccn2c(=O)c3cc(C(=O)NC4CCCCC4)sc3nc12` the value was “inactive”; for `Cc1ccc(C(CNC(=O)Nc2cccc(C)c2)N2CCN(C)CC2)cc1` (centres undefined), “inactive”; for `CC(C)Oc1ccc(CCc2nnc(SCC(=O)O)n2-c2ccccc2)cc1`, “inactive”. For `CC(C[N+](C)(C)C)OC(N)=O` (centres undefined) the value was “inactive”; for `O=C(NCC(=O)N1CCN(c2ncc(C(F)(F)F)cc2Cl)CC1)c1ccc(Br)o1`, 18.4 µM (active); for `CCOCC(=O)NCc1ccc2c(c1)cc(C)n2C`, “inactive”. For `C/C=C1\C2C=C(C)CC1(N)c1ccc(=O)[nH]c1C2` (centres undefined) the value was “inactive”; for `CCCOC(=O)C1=C(C)NC2=C(C(=O)C(C(=O)OC)C(C)C2)C1c1ccc(N(C)C)cc1` (centres undefined), “inactive”. For `CC(=O)O[C@H]1CC[C@@]2(C)C(=CC[C@@H]3[C@@H]2CC[C@]2(C)C(c4cccnc4)=CC[C@@H]32)C1`, the Potency entry was “inactive”. The value for `Cc1nnc(Nc2ccccc2F)s1` was “inactive”; that for `Cc1cccc(C(=O)Nc2ccccc2C(=O)NCc2cccnc2)c1` was “inactive”; that for `CCOc1ccc2[nH]c(=O)c(CN(CCCO)C(C)=O)cc2c1` was “inactive”. For `CCN(c1ccccc1)S(=O)(=O)c1ccc(NC(=O)C(C)(C)C)cc1` the value was “inactive”; for `COc1ccc(C2Nc3ccc(NC(=O)COC(C)=O)cc3C(=O)N2Cc2ccccc2)cc1COc1ccc(NC(C)=O)cc1` (centres undefined), 12.6 µM (active); for `Cc1cccc(C)c1NC(=O)CN1C(=O)C(C)Oc2ccccc21` (centres undefined), “inactive”. For `CCOc1ccc(/C=C(/NC(=O)c2ccccc2)C(=O)NCCC(=O)O)cc1` the value was “inactive”; for `O=C(NC1CC(=O)N(c2ccc(F)cc2)C1)c1cccs1` (centres undefined), “inactive”; for `Cc1ccc(N2CCN(S(=O)(=O)c3ccc(F)cc3)CC2)c(C)c1`, 18.4 µM (active).

For the compound `COc1ccc(CN2CN(C(C)C)CSC2=S)cc1`, the Potency was 3.26 µM (active).

In the case of `C=CCOCCN(C)C1=NS(=O)(=O)c2ccccc21`, the Potency entry is “inactive”.

Regarding `Cc1ccc(-c2noc(CCC(N)=O)n2)cc1`, the Potency result is “inactive”. The value for `COc1cc(CC(=O)Nc2nc(-c3ccc(F)c(F)c3)cs2)cc(OC)c1OC` was 5.8 µM (active); that for `CCCc1nn(C)c2c(=O)[nH]c(-c3cc(S(N)(=O)=O)ccc3OCC)nc12` was “inactive”. The value for `COc1ccc(Br)cc1/C=N/n1c(C)nnc1C` was “inactive”.
